# Screening data (PubChem BioAssay)
# TGFb inhibitor: TGF-b pathway inhibition; 410,000 compounds, 1.2% hits; AID 588855; HepG2 CAGA-GFP TGF-b/SMAD3 reporter, GFP fluorescence, 18 h; TGF-beta stimulated, 500 pg/mL final; Potency, µM (series often up to 46.1 µM), for inactives: at the top dose activity, negative = inhibition, actives largely listed as inhibitors; note: % is set by controls: 0 for no effect and ±100 for the full control effect; nearly all actives have a fitted effect of over 65% in size
#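 Cell-based qHTS in HEPG2 carrying a CAGA-GFP Smad reporter; compounds added before 500 pg/mL final TGF-beta, 18 h incubation at 37 degrees C, GFP fluorescence quantified per cell by imaging cytometry.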
# HT1080 IDH1KD tx: toxicity to HT-1080 IDH1 knockdown cells (counter line) | HT-1080 IDH1 knockdown viability, ATP luminescence, 48 h | Potency, µM (doses to about 46.1 µM), for the others: at the top dose activity, negative = toxicity, hits mostly cytotoxic | 360,000 compounds, 2% hits;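 note: 0% = DMSO wells and -100% = cell-free medium wells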
#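 Assay cells: HT-1080 with IDH1 knockdown, 750 per well, RPMI/5% FBS. Exposure: 48 h at 37 °C following 2 h pre-incubation. Read: CellTiter-Glo luminescence; fitted concentration-response, curve class assigned.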
# DT40 TDP1 CPT: growth inhibition of DT40 Tdp1-/-;hTDP1 cells with camptothecin (screen for TDP1 inhibitors). 420,000 compounds, 12% hits. chicken DT40 Tdp1-/-;hTDP1 cells + 20 nM CPT, ATP luminescence, 48 h. Potency, µM (highest dose often 46.2 µM), for inactives: top-dose activity change, negative = growth inhibition, usual class: inhibitors; note: % is set by controls: 0 for no effect and ±100 for the full control effect; nearly all actives have a fitted effect of over 55% in size
#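 Chicken DT40 Tdp1-/- cells complemented with human TDP1, 400 cells/well, exposed to compounds plus 20 nM camptothecin for at least 48 h at 37 C; viability read as ATP content by CellTiter-Glo luminescence.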
# TDP1 cell noCPT: qHTS for Inhibitors of human tyrosyl-DNA phosphodiesterase 1 (TDP1): qHTS in cells in absence of CPT. DT40 Tdp1-/- hTDP1 cells, no CPT, ATP luminescence, 48 h. Potency, µM (titrated, usually from 46.2 µM), without a hit: top-dose activity change, negative = growth inhibition, most hits filed as inhibitors. 420,000 compounds, 15% hits; note: % is set by controls: 0 for no effect and ±100 for the full control effect; nearly all actives have a fitted effect of over 55% in size
#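 Growth of hTDP1-complemented DT40 Tdp1-knockout cells is measured by ATP luminescence after at least 48 hr compound exposure at 37 °C, with DMSO substituting for the 20 nM CPT used in the parallel screen.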
# HepG2 tox: kills HepG2 cells in TGF-b inhibitor counter-screen; 410,000 compounds, 0.76% hits; Potency, µM (top dose mostly 46.1 µM), for the others: at the highest dose activity change, negative = cytotoxicity, usual class: cytotoxic; HepG2 CAGA-GFP viability, ATP luminescence, 18 h
#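 HepG2 CAGA-GFP cells (1000/well, DMEM with 1% FBS) received compound, then TGF-beta at 500 pg/mL final, and were incubated 18 hours at 37 degrees C. Viability was read by CellTiter-Glo luminescence. Media-only wells were set as complete cell-killing and DMSO as no toxicity.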
# HT1080NT lethal: kills 2HG-producing HT-1080-NT fibrosarcoma cells. HT-1080-NT fibrosarcoma viability, CellTiter-Glo ATP luminescence, 48 h. Potency, µM (titrated, usually from 46.1 µM), for the others: top-dose activity, negative = less viability, actives largely listed as cytotoxic. 360,000 compounds, 1.6% hits. AID 686970;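 note: NT is the 2HG producing partner of a matched IDH1 knockdown line; 0% = DMSO-treated cells and -100% = media-only wells without cells; nearly all actives have a fitted effect of over 55% in size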
#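 A 48-hour cytotoxicity screen used HT-1080-NT cells plated 2 hours before compound delivery. ATP-based CellTiter-Glo luminescence measured viability, normalized to DMSO and no-cell controls.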
# * marks the source's active call; other numbers are inactive results; ? = inconclusive; · = no result shown; [ ] = dose if it differs, or a comment. Rows were chosen to be rich in hits. Some 17% of all compounds tested hit in one or more screens of this group. Calls come from the whole dose curve; as a rule, active = well fitted curve in the direction sought with a large enough effect; inconclusive = small, poorly fitted or top-dose-only effect, or another doubt; inactive = no such curve, though single readings can be large; an effect the other way counts as inactive or inconclusive. Potency is the fitted concentration of half-maximal effect.
SMILES,TGFb inhibitor,HT1080 IDH1KD tx,DT40 TDP1 CPT,TDP1 cell noCPT,HepG2 tox,HT1080NT lethal
CCOC(=O)C1CCCN(c2cc(C)nc3cc(-c4ccc(F)cc4)nn23)C1 (configuration not stated),-3%,?,23µM*,23µM*,-10%,?
Cn1cccc1C(=O)NC(=O)COC(=O)c1ccc(S(C)(=O)=O)cc1,-27%,-1%,?,-6%,2%,0%
Cc1occc1C(=O)Nc1ccc([N+](=O)[O-])cc1Br,-16%,-2%,1.3µM*,29µM*,-2%,-2%
Cc1cccc(NC(=O)CN2CCN(C(=O)CN3C(=O)NC4(CC(C)CC(C)(C)C4)C3=O)CC2)c1C (configuration not stated),-14%,-7%,21µM*,4.1µM*,-8%,2%
CC[C@H](C)N(C)C(=O)c1cc2ccccc2c(-c2ccccc2Cl)n1,·,·,?,30µM*,·,·
COC(=O)c1ccc(C23CC4(C2)[C@H](CN(Cc2cccnc2)[C@@H]4c2ccccc2)C3c2ccc(C(F)(F)F)cc2)cc1 (some centres not stated),6%,-6%,23µM*,13µM*,-4%,?
Cc1ccccc1-c1nccc(NCc2cccnc2)n1,·,·,-15%,-26%,·,·
COc1cccc(N2CCN(c3c(C#N)c(C(F)(F)F)nn3C)CC2)c1,-15%,-17%,23µM*,8.2µM*,-34%,-12%
O=C(CSc1nnc(CNC(=O)c2c(F)cccc2F)o1)NCc1ccc(F)cc1,8%,4%,-23%,6%,12%,14%
O=C(CN1C(=O)COc2ccc(S(=O)(=O)N3CCCC3)cc21)Nc1cccc(F)c1,-21%,16%,?,?,-29%,6%
CC(C)[C@H](NS(=O)(=O)c1ccc(Cl)cc1)C(=O)OCC(=O)c1c(N)n(C)c(=O)n(C)c1=O,-29%,-1%,?,21µM*,-9%,0%
O=C1C[C@@H]2c3c(cccc3CN1Cc1ccccc1Br)C[C@@H](O)[C@H]2O,-17%,0%,-17%,-13%,-2%,3%
OC(c1cccnc1)c1nc(/C=C/c2ccc(C(F)(F)F)cc2)cs1 (configuration not stated),-2%,-25%,21µM*,2.6µM*,-20%,-19%
FC(F)Sc1ccc(-n2cc(-c3ccc(Cl)cc3)[n+]3c2CCC3)cc1,9%,5%,9.2µM*,8.2µM*,11%,3%
CN(C)c1ncc2nc(CCc3ccccc3)c(=O)n(CCC#N)c2n1,·,·,8%,-29%,·,·
COc1ccc(OCC(=O)Nc2nc3c(s2)CCCC3)cc1,-2%,0%,?,?,-9%,6%
CN(C)C(=S)N=c1ssc(=S)n1Cc1cccnc1,3.2µM*,-14%,1.8µM*,2.6µM*,-45%,-9%
COC(=O)c1cc(CNC(=O)c2ccc3ccccc3n2)cc(NC(=O)c2cccc(OC)c2)c1,·,·,-1%[9.04 µM],-14%,·,·
Cc1cc(C)cc(NC(=O)C[n+]2ccccc2)c1,6%,-6%,-11%,-22%,0%,-2%
COc1ccc(OC)c(CNC(=O)Cn2ncc3c([nH]c4ccc(C)cc43)c2=O)c1,10%,·,-13%,-3%,3%,·
O=C(NCC1CCC2(CCN(Cc3ccccc3O)CC2)O1)C1CCCO1 (configuration not stated),·,·,-6%[9.04 µM],-11%,·,·
CCCCC1CN(CCNC(=O)c2ccccn2)Cc2ccccc2O1 (configuration not stated),·,·,11%[9.04 µM],-4%,·,·
COc1ccc(CC(=O)Nc2ccccc2C(F)(F)F)cc1S(=O)(=O)N1CCOCC1,-8%,-2%,-2%,-17%,-11%,-7%
CCN(CC1CCCN(CCc2cccc(OC)c2)C1)C(=O)C=C(C)C (configuration not stated),27%,-1%,-9%,0%,-4%,7%
CCN1C(=O)[C@@H]2[C@@H](c3ccc(-c4ccccc4)cc3)N3CCC[C@@]3(C(=O)OC)[C@@H]2C1=O,-26%,-4%,21µM*,?,8%,39%
SMILES,TGFb inhibitor,HT1080 IDH1KD tx,DT40 TDP1 CPT,TDP1 cell noCPT,HepG2 tox,HT1080NT lethal
Cc1nnc(N2CCN(c3ccccc3)CC2)c2c1nnn2Cc1ccc(F)cc1,4%,·,16µM*,?,9%,·
CNC(=O)C[C@H]1C(=O)N(c2ccc(OC)cc2)C[C@@H]1C,20%,0%,2%,0%,-4%,4%
CC(NC(=O)c1cc2cc(F)ccc2[nH]1)c1ccccc1 (configuration not stated),-12%,-4%,18µM*,?,-39%,-7%
COc1ccc(NC(=O)N(C)C[C@H]2OCCCC[C@@H](C)Oc3ccc(NC(=O)c4ccccc4)cc3C(=O)N([C@H](C)CO)C[C@@H]2C)cc1,-11%,-12%,?,21µM*,-15%,3%
CC(C)(C)CC(C)(C)N=C1Nc2ccccc2NC12C[C@H]1CCC(=O)N3CC[C@@H](C2)[C@@H]13 (some centres not stated),?,5%,?,?,-46%,4%
CCOc1ccc(-n2cc(-c3ccccc3)c3c(NCc4ccc(F)cc4)ncnc32)cc1,-4%,·,18µM*,12µM*,-22%,·
C[C@@H]1CCCCCCCCC(=O)OCCN1C(=O)OC(C)(C)C,-3%,23%,16µM*,?,-2%,15%
CC(=O)c1ccc(NC(=O)c2ccc3c(c2)nnn3C2CCCC2)cc1,-2%,·,0%,-3%,-36%,·
Cn1c(Oc2ccc(F)cc2F)c(C=O)c2ccccc21,-20%,12%,-12%,?,-19%,-11%
COc1ccc(CCNc2ncnc3cc(OC)c(OC)cc23)cc1OC,-18%,-22%,3.7µM*,6.5µM*,-16%,-24%
COc1ccc(CN2CC(=O)N(c3cc(Cl)ccc3C)C2=S)cc1OC,67%,0%,?,?,2%,7%
COCCCn1c(SCc2ccc(OC)cc2)nc2cc(OC)c(OC)cc2c1=N,0%,3%,-30%,?,-18%,-4%
CCC1CN(CCNC(=O)c2ccc3c(c2)OCO3)Cc2cc(OC)ccc2O1 (configuration not stated),·,·,-5%[9.04 µM],?,·,·
N=c1n(CC(=O)c2ccc([N+](=O)[O-])cc2)c2ccccc2n1Cc1ccccc1,-1%,-6%,7.3µM*,5.8µM*,-27%,4%
Cc1ccccc1N1CCN(C2CCCN(C(=O)c3cn4cccc(C)c4n3)C2)CC1 (configuration not stated),4%,-29%,23µM*,8.2µM*,-4%,7%
O=C(N/N=C/c1cccc(NC(=O)c2ccc(Cl)cc2)c1)c1ccc(O)cc1,?,-9%,?,15µM*,-32%,-5%
Cc1cc(Br)ccc1OCC(=O)NNC(=O)c1cnccn1,?,?,?,21µM*,-15%,-30%
CCCc1nc2ccc(Br)cn2c1Cc1cccc(Cl)c1,-31%,?,6.5µM*,4.6µM*,-17%,?
Cc1ccc(S(=O)(=O)Nc2ccc(C(=O)Nc3ccncc3)cc2)cc1,19%,3%,15µM*,?,-2%,7%
